Bioassay records from PubChem BioAssay.
Rows were chosen to be rich in hits. Some 21% of all compounds tested hit in one or more screens of this group.
Pf growth 48h = Primary qHTS for delayed death inhibitors of the malarial parasite plastid, 48 hour incubation; Potency, µM (doses to about 28.7 µM), for the others: at the highest dose activity change, negative = inhibition, actives largely listed as inhibitors; P. falciparum luciferase growth in erythrocytes, 48 h; actives 5.9% (n = 310,000); further: potency means the concentration at half of the fitted maximal effect; on the % scale 0 is the no-effect control and ±100 the full control effect
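Compounds are pin-transferred into medium, infected erythrocytes (2% hematocrit, 0.1% parasitemia final) are added, and plates sit one parasite generation at 37 C in 5% CO2. Detection reagent is then added and luminescence measured.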
Pf growth 96h = Primary qHTS for delayed death inhibitors of the malarial parasite plastid, 96 hour incubation; Potency, µM (series often up to 28.7 µM), for inactives: top-dose activity change, negative = inhibition, usual class: inhibitors; actives 6.9% (n = 320,000); P. falciparum luciferase reporter growth, 96 h; further: potency means the concentration at half of the fitted maximal effect; on the % scale 0 is the no-effect control and ±100 the full control effect
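Parasite growth measured via integrated firefly luciferase reporter in P. falciparum. Infected erythrocytes at 2% hematocrit, 0.05% parasitemia final were treated 96 hours at 37 C under 5% CO2, and luminescence was read.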
Shiga toxin inh = A qHTS for Small Molecule Inhibitors of Shiga Toxin; Vero cells, Shiga toxin protein synthesis inhibition reporter; actives 9.2% (n = 290,000); inhibition, % at 38.7 µM; in the data active means inhibition mostly above about 28%, no sharp cut-off; inactive means mostly below about 43%; further: 0% is about no effect
AMA1 RON2 block = qHTS for Inhibitors of AMA1-RON; Towards Development of Antimalarial Drug Lead: Primary Screen; Plasmodium falciparum AMA1 (3D7) - RON2 peptide interaction; AlphaScreen AMA1-biotinylated RON2 peptide binding; Potency, µM (top dose mostly 58.2 µM), for the others: top-dose activity change, negative = inhibition, actives largely listed as inhibitors; actives 0.2% (n = 360,000); AID 720542, 2013;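 further: potency means the concentration at half of the fitted maximal effect; 0% = vehicle wells and -100% = peptide control; nearly all actives have a fitted effect of over 45% in size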
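AMA1 (3D7) with his tag at 25 nM final met compounds first, then biotinylated RON2 peptide at 25 nM; detection used donor plus acceptor beads, 10 µg/mL apiece, read by AlphaScreen after 30 min at room temperature.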
HCV inh = qHTS Assay for Inhibitors of Hepatitis C Virus (HCV); actives 3.4% (n = 340,000); Potency, µM (highest dose often 41.8 µM), for the others: at the top dose activity change, negative = inhibition, usual class: inhibitors; Huh7.5.1 HCVcc-Cre infection, luciferase reporter, 44 h; further: potency means the concentration at half of the fitted maximal effect; on the % scale 0 is the no-effect control and ±100 the full control effect
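1,000 cells/well; 4 h culture; + compound; + HCVcc-Cre (~0.5 moi); 44 h; luciferase substrate, RT 15 min; read 15 sec.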
Cycloheximide cs = Cycloheximide Counterscreen for Small Molecule Inhibitors of Shiga Toxin; cell reporter, cycloheximide protein synthesis inhibition counterscreen; max response, %; actives 12% (n = 300,000); AID 2314, 2010; in the data active means max response mostly above about 13%, no sharp cut-off; inactive means mostly below about 14%; further: read at 38.3 µM for the half of the compounds with a filed dose; 0% is about no effect
* marks the source's active call; other numbers are inactive results; ? = inconclusive; / = no result given; [ ] = dose if it differs, or a comment. Unless noted, the call rests on the fitted dose curve; in most records, active means well fitted curve in the direction sought with a large enough effect; inconclusive means small, poorly fitted or top-dose-only effect, or another doubt; inactive means no such curve, though single readings can be large; an effect the other way counts as inactive or inconclusive.

SMILES	Pf growth 48h	Pf growth 96h	Shiga toxin inh	AMA1 RON2 block	HCV inh	Cycloheximide cs
CC1CCC(NC(=O)CN(C)S(=O)(=O)c2ccc3c(c2)CCC(=O)N3)CC1 (centres undefined)	-15%	1.5µM*	-3	-1%	-6%	-4
CC(C)NC(=O)C(C)N1CCN(S(=O)(=O)c2ccc3ccccc3c2)CC1 (centres undefined)	23%	16%	-4	-13%	-24%	-2
Cc1ccc(NC(=O)c2cc(C)no2)cc1	27%	-3%	80*	0%	2%	59*
CC(C)N1CC2(CC(c3ccccc3C(F)(F)F)=NO2)CN1C(=O)c1ccco1 (centres undefined)	/	/	/	23%	/	/
Cn1nc(C(=O)NC2CCCCC2)c2c1-c1ccccc1SC2	7%	?	-6	1%	7%	12
Cc1ccc2[nH]c(C)c(/C=C/c3cc[n+](C)cc3)c2c1	?	32%	16	-10%	?	-1
C(=N\Nc1nc(-c2ccccc2)cs1)/c1ccncc1	-23%	?	51*	3%	-30%	43*
CN(C)C(=O)c1ccc(Oc2ccc(C(=O)N(C)C)cc2)cc1	8%	1.9µM*	3	6%	0%	4
COc1ccccc1NC(=O)CSc1ccc(-c2ccc(-n3cccn3)cc2)nn1	?	?	/	-1%	?	/
CCCNC(=O)C1(C)CCCN(Cc2ccc(C)cc2)C1 (centres undefined)	/	/	/	2%	/	/
OC(CCCC(O)c1ccccc1)c1ccccc1 (centres undefined)	/	/	/	13%	11%	/
O=C1C=C(Nc2ccc(F)cc2)c2ccccc2C1=O	1.9µM*	1µM*	/	4%[11.6 µM]	?	/
COc1cccc(N(CC(=O)N2CCN(C)CC2)S(=O)(=O)c2ccc(C)cc2)c1	-10%	12µM*	-7	7%	12%	-2
COc1ccc(C(=O)/C(C#N)=N/Nc2cccc([N+](=O)[O-])c2)cc1	-18%	-10%	26	-15%	11µM*	-2
COc1cccc(C(C(=O)NC2CCCC2)N(Cc2ccc(C)cc2)C(=O)c2ccco2)c1OC (centres undefined)	?	-22%	18	5%	-1%	-3
CNC(C)C#Cc1ccc2oc3cccc(OC)c3c(=O)c2c1 (centres undefined)	22%	89%	45*	-1%	-18%	36*
c1ccc(CNc2ncnc3nc[nH]c23)cc1	/	?	17	7%	-42%	13
CC(=O)Oc1cc2c(cc1Cl)C(c1cccs1)CC1(CC(C)(C)NC(=S)N1)O2 (centres undefined)	?	?	9	51%	?	-2
CCc1ccc(C(C(=O)NCc2ccc(OC)cc2)N(CCOC)C(=O)Cc2cccs2)cc1 (centres undefined)	4.1µM*	1.5µM*	-12	-4%	-27%	2
Cc1occc1C(=O)NN=C1C2CC3CC(C2)CC1C3	334%	165%	30*	43%	14%	28*
COc1ccccc1CNC(=O)CS(=O)Cc1nc(-c2ccccc2C)oc1C (centres undefined)	/	5.2µM*	-6	1%	1%	-4
Cc1ccc(/C=C/C(=O)C2C(=O)c3ccccc3C2=O)cc1	1.7µM*	?	3	7%	?	11
Cc1cc(C)n2nc(C)c(-c3ccc(Cl)cc3)c2n1	-6%	7%	-3	50%	11µM*	-1
COc1ccccc1CNC(=O)C(CCSC)NC(=O)c1cccc(S(=O)(=O)N2CCOCC2)c1 (centres undefined)	/	/	/	6%	-15%	/
O=C(NCCN1CCCCC1)c1cc(Cl)ccc1Cl	0%	4.7µM*	2	4%	-4%	-3
C=C1C(=O)O[C@@H]2[C@H]1[C@@H](OC(=O)/C(C)=C/C)C/C(C)=C\C(=O)/C=C(\C)[C@@H]2O	?	?	51*	3%	11µM*	29*
